Values joined by “and” are separate entries in the source; they are usually repeats but may differ in a detail not shown here. Equal values may be shown once. About 79,000 compounds went through this panel and 15% of them were active in at least one assay; those are over-represented in the sample as a whole. Active and inactive are the calls of the source. Rule as the data show it: active = growth inhibition above about 70%; inactive = the rest.
Assay: NCI Yeast Anticancer Drug Screen. Data for the sgs1 mgt1 strain (AID 161);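 also: 0% = growth of cultures given vehicle only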
Conditions: S. cerevisiae sgs1 mgt1 strain, at 50.0 µM, active compounds read high
Outline: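 This yeast growth screen uses a strain with defined DNA-repair lesions; compound-treated growth is compared with vehicle-treated growth.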

| SMILES | growth inhibition |
| --- | --- |
| O=C1NN(C2=NNC3(C(=O)N2)c2ccccc2-c2ccccc23)C(c2ccccc2)=N/C1=C/c1ccc(O)cc1 | 65% (inactive) |
| CC1=NN(C(=O)c2ccc(Cl)cc2)C(=O)C1N=Nc1ccc(S(=O)(=O)Nc2ncccn2)cc1 (stereo unspecified) | 10.8% (inactive) |
| CCN(CC)CCCNc1ncc(C)c2c1c1ccc3c(O)cccc3c1n2C | -31.9% (inactive) |
| O=C1SCCN1/N=C/c1ccc([N+](=O)[O-])o1 | 93.3% (active) |
| CC(C)(C)C1=NC(=S)SC2=NC(=O)C3(NN21)c1ccccc1-c1ccccc13 | 86.6% (active) |
| Nc1ncnc2c1ncn2C1OC(CO)C(O)C1O (stereo unspecified) | -1.8% (inactive) and 43.4% (inactive) and 5.55% (inactive) |
| Clc1ccc2oc(N3CCCCC3)nc2c1 | 99% (active) |
| Cc1ccnc(NC(c2ccccc2)c2ccc3cccnc3c2O)c1 (stereo unspecified) | 97.7% (active) |
| CC(=O)N(C1=C(Cl)C(=O)c2ccccc2C1=O)c1ccc(Cl)cc1 | 99.2% (active) |
| CSc1cc(C(=O)O)nc(N)n1 | -21.6% (inactive) |
| COc1ccc([C@H]2c3cc4c(cc3OC(O)(CO)[C@H]2C(=O)O)OCO4)c(OC)c1 (stereo partly specified) (tested in a mixture with another compound) | 44.1% (inactive) |
| CC(C)C(C)OC(=O)Nc1cccc(O)c1 (stereo unspecified) | 18.1% (inactive) |
| O=C(CC1(O)C(=O)Nc2c(Cl)ccc(Cl)c21)c1ccc(Cl)cc1Cl (stereo unspecified) | 90.8% (active) |
| CCOC1(OCC)Oc2c(Cl)c(Cl)c(Cl)c(Cl)c2OC1(OCC)OCC | 98.5% (active) |
| CCN(CC)CC(C)(C)C(=O)/C=C/c1ccc(Cl)c(Cl)c1 | 98% (active) |
| COc1cc(/C=C/C(C)=O)ccc1O | -6.5% (inactive) and 21.9% (inactive) and -16.1% (inactive) |
| O=C(O)C1C2CC3C(OC(=O)C31)C2Br (stereo unspecified) | -22.2% (inactive) and 2.5% (inactive) and 6.9% (inactive) |
| O=C(Cl)c1cc(-c2ccc(Cl)cc2)nc2c(Cl)cccc12 | 84.8% (active) |
| COC/C=N/Nc1ccc([N+](=O)[O-])cc1 | 98% (active) |
| Cn1c(N)c(NC(=O)CCl)c(=O)n(C)c1=O | -16.9% (inactive) |
| CCOC(=O)C(C)(c1c(C)[nH]c2ccccc12)c1c(C)[nH]c2ccccc12 | 95.8% (active) |

Source: PubChem BioAssay (NCI)
